# Experimental data published in article PMC4336329 (PLoS ONE, 2015).
# In all, about 310,000 compounds went through this assay and about 14,000 (4.5%) showed an effect of 50% or more. Effects have a minus sign here. What follows is part of a selection rich in strong results, with near analogues and random picks from the rest.
# Molecular target: human ether-à-go-go-related gene (hERG) potassium channel (human, UniProt Q12809)
# Assay: primary screen, population patch clamp on CHO cells stably expressing hERG; higher = less effect of the substance
# 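Note: peak tail current of the secondary pulse compared with the same well before compound.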
# human ether-à-go-go-related gene (hERG) potassium channel, sequence (Q12809 whole entry, looked up): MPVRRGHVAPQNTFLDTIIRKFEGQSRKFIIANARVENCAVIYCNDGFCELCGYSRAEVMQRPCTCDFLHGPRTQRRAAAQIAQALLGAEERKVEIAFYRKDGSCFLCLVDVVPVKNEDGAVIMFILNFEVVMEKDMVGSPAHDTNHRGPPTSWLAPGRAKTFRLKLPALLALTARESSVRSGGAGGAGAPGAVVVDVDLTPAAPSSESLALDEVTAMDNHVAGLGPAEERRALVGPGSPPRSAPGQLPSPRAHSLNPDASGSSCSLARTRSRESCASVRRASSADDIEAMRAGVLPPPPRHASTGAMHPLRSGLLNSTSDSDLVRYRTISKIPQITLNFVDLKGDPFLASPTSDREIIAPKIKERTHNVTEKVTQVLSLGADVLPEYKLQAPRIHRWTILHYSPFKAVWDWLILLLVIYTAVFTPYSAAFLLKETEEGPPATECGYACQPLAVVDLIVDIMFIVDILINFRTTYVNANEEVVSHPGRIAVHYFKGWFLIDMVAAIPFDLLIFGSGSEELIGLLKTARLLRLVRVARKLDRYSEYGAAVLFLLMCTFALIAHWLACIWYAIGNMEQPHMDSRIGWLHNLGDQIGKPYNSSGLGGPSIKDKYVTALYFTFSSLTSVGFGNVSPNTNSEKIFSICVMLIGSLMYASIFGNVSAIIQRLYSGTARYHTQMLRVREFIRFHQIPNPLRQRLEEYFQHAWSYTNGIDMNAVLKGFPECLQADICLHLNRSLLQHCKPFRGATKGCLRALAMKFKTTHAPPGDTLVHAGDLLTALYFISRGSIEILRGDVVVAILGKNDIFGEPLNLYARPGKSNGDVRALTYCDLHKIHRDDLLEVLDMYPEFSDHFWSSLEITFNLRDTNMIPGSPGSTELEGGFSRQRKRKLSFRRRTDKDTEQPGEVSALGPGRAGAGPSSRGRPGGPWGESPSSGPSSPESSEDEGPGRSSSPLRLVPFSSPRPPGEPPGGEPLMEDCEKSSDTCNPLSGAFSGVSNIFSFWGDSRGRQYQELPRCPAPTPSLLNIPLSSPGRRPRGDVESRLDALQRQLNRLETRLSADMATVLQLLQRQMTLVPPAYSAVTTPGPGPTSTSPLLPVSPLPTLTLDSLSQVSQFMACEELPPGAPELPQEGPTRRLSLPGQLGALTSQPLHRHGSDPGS
row,Structure (SMILES),"hERG current change (%, negative = inhibition) at 10uM"
1,CN(C)CCCN(C(=O)c1ccc(S(=O)(=O)N2CCOCC2)cc1)c1nc2cc3c(cc2s1)OCO3.Cl,-61.4%
2,CCc1nn(CC(=O)NCCc2ccc(S(N)(=O)=O)cc2)c(=O)c2cc3sccc3n12,20.1%
3,O=C(CSc1nc2ccc([N+](=O)[O-])cc2[nH]1)c1ccc(Cl)cc1,12.1%
4,Cc1ccc(S(=O)(=O)Cc2ccc(C(=O)N3CCN(c4ccc(F)cc4)CC3)o2)cc1,-69.5%
5,CSCCC1NC(=S)N(Cc2ccccc2)C1=O (stereo not drawn),16.3%
6,O=C(COc1ccc(F)cc1Cl)Nc1ccc(N2CCOCC2)cc1N1CCOCC1,-10.2%
7,O=C1CCC(C(=O)OCC(=O)c2c[nH]c3ccccc23)=NN1,1.19%
8,CCOc1ccccc1N(C(=O)c1snc(C(N)=O)c1N)C(C(=O)NCCC(C)C)c1ccco1 (stereo not drawn),-22.2%
9,O=C(COC(=O)c1ccc(O)cc1O)NNC(=O)c1cccs1,6.45%
10,COC(=O)C1=C(c2ccc(OC(F)(F)F)cc2)C[C@@H]2CC[C@H]1N2C(=O)NCCNC(C)=O,2.65%
11,Cc1cc(Nc2ccc(O)cc2)ccc1N,14.1%
12,COc1ccc(CNC(=O)CCn2nc(C)c3c(C)n(-c4ccccc4)nc3c2=O)c(OC)c1,11.8%
13,O=P(Oc1ccccc1)(Oc1ccccc1)c1ccccc1,-21.8%
14,COc1ccc(CNC(=O)C2CC(=O)N(C3CCCC3)C2)cc1 (stereo not drawn),-8.14%
15,O=C1CC(NS(=O)(=O)c2cc(F)ccc2F)CN1c1ccc2c(c1)OCCO2 (stereo not drawn),-4.13%
16,Cn1c(SCC(=O)Nc2nc3c(s2)CCCC3)nnc1-c1ccccc1,-16.4%
17,COc1ccc(CNc2c(CO)cnc3c2cnn3C)cc1,-13%
18,Cc1ccc(CNC(=O)C2CCN(S(=O)(=O)N3CCCC3)CC2)cc1,0.472%
19,O=[N+]([O-])c1ccc(OCC(O)CN(C2CCCCC2)C2CCCCC2)cc1 (stereo not drawn),-75.8%
20,COc1ccccc1-c1nnc2sc(COc3ccc(Cl)cc3)nn12,-37.8%
21,O=C(N/N=C/c1cc([N+](=O)[O-])ccc1O)C1C2CCCCC21 (stereo not drawn),3.28%
22,CCCc1ccc(S(=O)(=O)N2CCN(C(C)C(=O)NCc3ccc(OC)cc3)CC2)cc1 (stereo not drawn),-57.4%
23,O=C(NCCOc1ccccc1)C1CCC(=O)N(Cc2ccc(Cl)cc2)C1 (stereo not drawn),-31.2%

row,Structure (SMILES),"hERG current change (%, negative = inhibition) at 10uM"
1,Cc1cc(C)c(NC(=S)NCC2CCN(C(C)c3ccccc3)C2)c(C)c1 (stereo not drawn),-22.4%
2,CCOc1ccccc1C1CC(c2ccc(Br)cc2)Nc2nc(N)nn21 (stereo not drawn),-55.1%
3,CCOC(=O)C1(Cc2ccccc2)CCCN(C(=O)c2cnn(CC)c2)C1 (stereo not drawn),10.1%
4,O=C(Cc1ccccc1[N+](=O)[O-])OCC(=O)N1CCN(c2ccccc2)CC1,-6.16%
5,CC(C)N1CCN(Cc2cccn2-c2ccccn2)CC1CCO (stereo not drawn),-31.2%
6,C#CCOCCOCCOCCNc1nc(N2CCN(C(=O)[C@H](CCCC[NH3+])n3cc(CCCC)nn3)CC2)nc(N2CCN(C(=O)[C@H](CCCC[NH3+])n3cc(CCC(=O)O)nn3)CC2)n1.[Cl-],17.4%
7,O=C(NCCCN1CCCC1)c1ccc2c(Cl)c3c(nc2c1)CCCC3,-50.1%
8,Cc1c(C(=O)Nc2ccc3c4c(cccc24)CC3)cccc1[N+](=O)[O-],9.1%
9,CN1CCN(S(=O)(=O)c2ccc3c(c2)OCCO3)CC1,12.1%
10,Cn1c(=O)n(C)c2cc([N+](=O)[O-])c(N3CCN(S(=O)(=O)c4ccccc4)CC3)cc21,-8.67%
11,Cc1cccnc1NC(=O)c1ccc(Cl)c(S(=O)(=O)N2CCCCC2)c1,-21.7%
12,CC(C)CSc1nnc2c3ccccc3n(C)c2n1,-11.9%
13,Cn1ncc(C(=O)Nc2ccc(Cl)cc2)c1C(F)(F)F,-12%
14,Cc1cc(C)n(-c2nc(NCCN(C)C)c3c4c(sc3n2)COC(C)(C)C4)n1,-32.7%
15,CC(=O)Nc1ccc(C(=O)NCCc2ccccc2)cc1,12.9%
16,COCC(=O)N1CCN(c2ccc([N+](=O)[O-])cc2)CC1,-62.7%
17,O=C(c1c(Cl)cccc1Cl)N1CCN(c2cccc3[nH]ccc23)CC1,22.3%
18,Cc1cc(N(C)Cc2ccccc2)nc2cc(O)ccc12,-56.4%
19,Cc1ccc(NC(=O)CCN2C(=O)C3CC=CCC3C2=O)cc1Cl (stereo not drawn),-10.9%
20,CCOc1cccc(=[NH+]C2CCCCC2)c2c(C)n(C)c(C)c12.[O-][Cl+3]([O-])([O-])[O-],-70.3%
21,CN1CCN(CC(=O)Nc2nc(-c3ccccc3)cs2)CC1,-40.4%
22,CCN(CC)S(=O)(=O)c1cccc(-c2nnc(SCc3ncc(-c4ccccc4)o3)n2C)c1,-68.2%
